An excerpt weighted towards active compounds, which were near 4.2% of everything screened.
Mtb betalactam: beta-lactam sensitization of Mtb H37Rv; inhibition, % at 25 µM; M. tuberculosis H37Rv growth with meropenem, percent inhibition; 330,000 compounds, 0.27% hits; call rule not given here;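 further: growth measured after seven days incubation then overnight dye step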
RecA intein inh: inhibitors of M. tuberculosis RecA intein splicing; cell-free RecA intein splicing, fluorescence; 290,000 compounds, 0.75% hits; inhibition, % (test concentration not listed); in the data active means inhibition above about 30%
Mtb FBA inh: inhibitors of M. tuberculosis fructose-bisphosphate aldolase | P9WQA3 | purified M. tuberculosis FBA, fluorescence read-out | inhibition, % at 1 µM | 360,000 compounds, 2.3% hits
Target sequence (P9WQA3 whole entry, looked up): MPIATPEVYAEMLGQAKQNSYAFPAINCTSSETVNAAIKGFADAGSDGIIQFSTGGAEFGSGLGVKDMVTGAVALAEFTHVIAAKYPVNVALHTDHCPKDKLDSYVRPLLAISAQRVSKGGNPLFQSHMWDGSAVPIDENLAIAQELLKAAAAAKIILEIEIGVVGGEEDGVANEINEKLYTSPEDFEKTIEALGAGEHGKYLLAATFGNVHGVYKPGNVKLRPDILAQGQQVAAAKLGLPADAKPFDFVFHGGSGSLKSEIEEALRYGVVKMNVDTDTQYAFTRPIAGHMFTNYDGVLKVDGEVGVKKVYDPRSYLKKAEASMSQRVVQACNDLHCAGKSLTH
CCHF vOTU inh: CCHFV vOTU protease inhibition | inhibition, % at 11.5 µM | AID 651958 | 370,000 compounds, 0.55% hits | Pep-AMC fluorescence; in the data active means inhibition above about 30%
GDH-TPI counter-1: inhibits GDH-TPI coupling enzymes, artifact for Mtb FBA screen | inhibition, % at 4.8 µM | 360,000 compounds, 1.2% hits | AID 588335 | GDH-TPI coupled enzyme counterscreen, NADH absorbance; in the data active means inhibition above about 30%
Mtb FBA confirm: Mtb FBA inhibition, confirmed | shares compounds with Mtb FBA inh | purified M. tuberculosis FBA, fluorescence read-out | inhibition, % at 1 µM | 5,600 compounds, 78% hits | AID 651616
GDH-TPI counter-2: inhibits GDH-TPI coupling enzymes, flagging Mtb FBA hits | shares compounds with Mtb FBA inh | GDH-TPI coupled enzyme counterscreen, fluorescence | inhibition, % at 1 µM | 5,600 compounds, 81% hits | AID 652141; in the data active means inhibition above about 10%
A number is an active result. Unless noted, no stated cut-off is given here; in the data, active means inhibition above about 27%; inactive means the rest.

`Cc1cc(C(=O)Nc2cc(S(C)(=O)=O)ccc2Cl)c(C)o1` gave Mtb betalactam inactive, Mtb FBA inh inactive, CCHF vOTU inh inactive and GDH-TPI counter-1 inactive.
For Nc1cc(Cl)ccc1C(=O)OCC(=O)NC1CCCCCCC1 the results were Mtb betalactam inactive, Mtb FBA inh 27.5, CCHF vOTU inh inactive, GDH-TPI counter-1 inactive, Mtb FBA confirm 72.9 and GDH-TPI counter-2 55.9.
For COc1ccc(/C=N/NC(=S)Nc2cccc(C(=O)O)c2)cc1 the results were Mtb betalactam inactive, RecA intein inh inactive, Mtb FBA inh inactive, CCHF vOTU inh inactive and GDH-TPI counter-1 inactive.
`CC(OC(=O)C1CC1)C(=O)Nc1cccc(S(=O)(=O)N2CCOCC2)c1` (stereo not given) gave Mtb betalactam inactive, Mtb FBA inh inactive, CCHF vOTU inh inactive and GDH-TPI counter-1 inactive.
Screening CCOC(=O)CC[C@@H]1CC[C@]2(CCCN(Cc3ccc(OC)cc3)C2)O1 returned CCHF vOTU inh inactive.
`Cc1cc(=O)oc2c3c(cc(OCC(=O)NC4CC4)c12)OC(C)(C)CC3` gave Mtb betalactam inactive, RecA intein inh inactive, Mtb FBA inh 75, CCHF vOTU inh inactive, GDH-TPI counter-1 inactive, Mtb FBA confirm 52 and GDH-TPI counter-2 29.
For CCc1nc(NCC2CCCO2)c(C#N)c2c1COC(C)(C)C2 (stereo not given) the results were Mtb betalactam inactive, RecA intein inh inactive, Mtb FBA inh 70.5, CCHF vOTU inh inactive, GDH-TPI counter-1 inactive, Mtb FBA confirm 139.9 and GDH-TPI counter-2 105.3.
Screening O=C(CN1C(=O)/C(=C\c2ccccc2Br)Oc2ccccc21)NCCCN1CCOCC1 returned Mtb betalactam inactive, RecA intein inh inactive, Mtb FBA inh 41.0, CCHF vOTU inh inactive, GDH-TPI counter-1 inactive, Mtb FBA confirm 58.2 and GDH-TPI counter-2 53.4.
Screening CCOCCCNC(=S)NCCCNc1nc2cc3c(cc2cc1C#N)OCO3 returned Mtb betalactam inactive, RecA intein inh inactive, Mtb FBA inh 65, CCHF vOTU inh inactive, GDH-TPI counter-1 inactive, Mtb FBA confirm 188 and GDH-TPI counter-2 153.
For N=c1oc2cc(O)ccc2cc1C(=O)Nc1ccc(F)cc1 the results were Mtb betalactam inactive, RecA intein inh inactive, Mtb FBA inh 90.5, CCHF vOTU inh inactive, GDH-TPI counter-1 inactive, Mtb FBA confirm 160.1 and GDH-TPI counter-2 133.7.
CSc1ccc(/C=C2\C(=N)N3N=C(CC(=O)N4CCOCC4)SC3=NC2=O)cc1 was read as Mtb betalactam inactive, RecA intein inh inactive, Mtb FBA inh inactive, CCHF vOTU inh inactive and GDH-TPI counter-1 inactive.
For COCCCNC1=C(C#N)C(=O)NC(c2cccc([N+](=O)[O-])c2)S1 (stereo not given) the results were Mtb FBA inh inactive, CCHF vOTU inh inactive and GDH-TPI counter-1 inactive.
Cc1cc(=O)oc2cc(OCC(=O)NC3CCCCC3)c(Cl)cc12 was read as Mtb betalactam inactive, Mtb FBA inh inactive, CCHF vOTU inh inactive and GDH-TPI counter-1 inactive.
Screening CC(C)c1nc(NCC2CCCO2)c(C#N)c2c1COC(C)(C)C2 (stereo not given) returned Mtb betalactam inactive, RecA intein inh inactive, Mtb FBA inh 55.1, CCHF vOTU inh inactive, GDH-TPI counter-1 inactive, Mtb FBA confirm 123.3 and GDH-TPI counter-2 101.5.
NC(=O)COc1c(-c2ccc(Br)o2)oc2ccccc2c1=O was read as Mtb betalactam inactive, RecA intein inh inactive, Mtb FBA inh 104.5, GDH-TPI counter-1 35.0, Mtb FBA confirm 154.1 and GDH-TPI counter-2 113.5.
For CNc1cncc(-c2ccc(OC)cc2OC)n1 the results were Mtb FBA inh 52.1, CCHF vOTU inh inactive, GDH-TPI counter-1 inactive, Mtb FBA confirm inactive and GDH-TPI counter-2 inactive.
Screening CC(C)(C)N1Cc2nnn(Cc3ccccc3)c2-c2cc(N3CCCCC3)ccc2S1(=O)=O returned CCHF vOTU inh inactive.
For CCCCn1c(-c2cccc(Br)c2)nc2cc3[nH]c(=O)c(C(C)C)nc3cc21 the results were Mtb betalactam inactive, RecA intein inh inactive, Mtb FBA inh 34.0, CCHF vOTU inh inactive, GDH-TPI counter-1 inactive, Mtb FBA confirm inactive and GDH-TPI counter-2 inactive.
Screening COc1ccccc1NC(=O)NNC(=O)c1ccc2ccccc2c1O returned Mtb betalactam inactive, RecA intein inh inactive, Mtb FBA inh 32, CCHF vOTU inh inactive, GDH-TPI counter-1 inactive, Mtb FBA confirm 143 and GDH-TPI counter-2 113.
For CCc1nc(NCC(C)C)c(C#N)c2c1COC(C)(C)C2 the results were Mtb betalactam inactive, RecA intein inh inactive, Mtb FBA inh inactive, CCHF vOTU inh inactive and GDH-TPI counter-1 inactive.
Screening CC1([N+](=O)[O-])COP(=O)(Nc2cccc(F)c2)OC1 (stereo not given) returned Mtb FBA inh inactive, CCHF vOTU inh inactive and GDH-TPI counter-1 inactive.
For COc1ccc(Cl)cc1NC(=O)CN1C(=O)C(=O)N(C2CCCC2)C1=O the results were Mtb FBA inh inactive, CCHF vOTU inh inactive and GDH-TPI counter-1 inactive.
`COC(=O)[C@]12C[C@H](CC(=O)NCC34CC5CC(CC(C5)C3)C4)C(=O)N(Cc3ccc4c(c3)OCO4)C1=C[C@H](COCc1ccccc1)O[C@@H]2C` gave CCHF vOTU inh inactive.
`CC(C)CC(c1nnnn1C(C)C)N1CCN(c2cccc(Cl)c2)CC1` (stereo not given) gave Mtb betalactam inactive, RecA intein inh inactive, Mtb FBA inh 42.4, CCHF vOTU inh inactive, GDH-TPI counter-1 inactive, Mtb FBA confirm active and GDH-TPI counter-2 active.
For CCCCCCCCN1C(=O)[C@@H](CC(=O)N2CCN(C(=O)c3ccco3)CC2)C[C@@]2(C(=O)OC)C1=C[C@H](C(C)(C)C)O[C@@H]2C the results were CCHF vOTU inh inactive.
`Cc1c(C)c2ccc(OCC(=O)NC3CCN(Cc4ccccc4)CC3)c(C)c2oc1=O` gave Mtb betalactam inactive, RecA intein inh inactive, Mtb FBA inh 38, CCHF vOTU inh inactive, GDH-TPI counter-1 inactive, Mtb FBA confirm 60 and GDH-TPI counter-2 48.
`COC(=O)[C@H](C(C)C)N(Cc1cn(Cc2ccc(C)cc2)nn1)S(=O)(=O)c1ccccc1Br` gave CCHF vOTU inh inactive.
`COc1cccc2[nH]c(C(=O)NC(C)c3ccccc3)cc12` (stereo not given) gave Mtb betalactam inactive, RecA intein inh inactive, Mtb FBA inh 49.9, CCHF vOTU inh inactive, GDH-TPI counter-1 inactive, Mtb FBA confirm 155.7 and GDH-TPI counter-2 116.8.
`CCC(c1c[nH]c2ccccc12)c1cn(C)c2ccccc12` (stereo not given) gave CCHF vOTU inh inactive.
`CCCNc1cc(C)c(C#N)c2nc3ccccc3n12` gave Mtb betalactam inactive, Mtb FBA inh 69.5, CCHF vOTU inh inactive, GDH-TPI counter-1 inactive, Mtb FBA confirm 55.4 and GDH-TPI counter-2 44.9.
`CC1Oc2ccccc2N(CC(=O)NCCCN2CCOCC2)C1=O` (stereo not given) gave Mtb betalactam inactive, RecA intein inh inactive, Mtb FBA inh inactive, CCHF vOTU inh inactive and GDH-TPI counter-1 inactive.
